PubChem BioAssay AID1159580 (chemical genetic matrix, 2015)
Where “and” joins values, the source holds several entries; their conditions need not be identical. Equal entries are not always repeated. In all, about 5,500 compounds went through this assay and about 2,000 (36%) were called active. Roughly 18% stayed inconclusive and do not appear here. No stated cut-off is given here; in the data, active means normalized growth mostly below about 0.91 (no sharp cut-off); inconclusive means no clear call, values can overlap the other calls; inactive means mostly above about 0.92. Some of the results follow.

Test: chemical genetic growth profiling, strain panel (AID 1159580);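 further: tested at 20 µM; growth read once vehicle control cultures reached saturation at 30 °C; 1 = growth at the plate median or of vehicle wells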
Settings: S. cerevisiae deletion strains, growth OD
[1] = locus YAL013W, strain DEP1, stronger effect = lower value

Measured: normalized growth

CC[C@@H](C)[C@H]1O[C@]2(CC[C@@H]1C)C[C@@H]1C[C@@H](C/C=C(\C)[C@@H](O[C@H]3C[C@H](OC)[C@@H](O[C@H]4C[C@H](OC)[C@@H](O)[C@H](C)O4)[C@H](C)O3)[C@@H](C)/C=C/C=C3\CO[C@@H]4[C@H](O)C(C)=C[C@@H](C(=O)O1)[C@]34O)O2
inactive: locus YAL040C, strain CLN3, stronger effect = lower value 1.01 | locus YCL061C, strain MRC1 (second series), stronger effect = lower value 0.948 | locus YER002W, strain NOP16, stronger effect = lower value 1.02 | locus YNL175C, strain NOP13, stronger effect = lower value 1.01 | locus YNL197C, strain WHI3, stronger effect = lower value 1.02 | locus YNL224C, strain SQS1, stronger effect = lower value 0.993 | locus YOR083W, strain WHI5 (second series), stronger effect = lower value 0.981
active: [1] 0.732 | locus YDR363W, strain ESC2, stronger effect = lower value 0.613 | locus YPL241C, strain CIN2, stronger effect = lower value 0.869

CCC(C)[C@H]1O[C@]2(C=C[C@@H]1C)C[C@@H]1C[C@@H](C/C=C(\C)[C@@H](OC3C[C@H](OC)C(O[C@H]4C[C@H](OC)[C@@H](O)[C@H](C)O4)[C@H](C)O3)[C@@H](C)/C=C/C=C3\CO[C@@H]4[C@H](O)C(C)=C[C@@H](C(=O)O1)[C@]34O)O2 (some centres undefined)
0.865 (active) and 0.98 (inactive): locus YHR030C, strain SLT2, stronger effect = lower value
active: [1] 0.804 | locus YBR009C, strain hhf1, stronger effect = lower value 0.809 | locus YBR021W, strain FUR4, stronger effect = lower value 0.838 | locus YBR023C, strain chs3, stronger effect = lower value 0.889 | locus YBR279W, strain paf1, stronger effect = lower value 0.882 | locus YCL011C, strain gbp2, stronger effect = lower value 0.817 | locus YCL016C, strain dcc1, stronger effect = lower value 0.86 | locus YCL029C, strain bik1, stronger effect = lower value 0.889 | locus YCL069W, strain vba3, stronger effect = lower value 0.898 | locus YDL035C, strain GPR1, stronger effect = lower value 0.847 | locus YDL074C, strain BRE1, stronger effect = lower value 0.669 | locus YDL134C, strain PPH21, stronger effect = lower value 0.853 | locus YDL192W, strain arf1, stronger effect = lower value 0.847 | locus YDR137W, strain rgp1, stronger effect = lower value 0.499 | locus YDR162C, strain NBP2, stronger effect = lower value 0.769 | locus YDR195W, strain ref2 1.32 [resistant] | locus YDR318W, strain mcm21, stronger effect = lower value 0.853 | locus YDR388W, stronger effect = lower value 0.857 | locus YDR502C, strain sam2, stronger effect = lower value 0.841 | locus YER016W, strain bim1, stronger effect = lower value 0.911 | locus YGL086W, strain mad1, stronger effect = lower value 0.8 | locus YGL248W, strain PDE1, stronger effect = lower value 0.797 | locus YGL253W, strain hxk2, stronger effect = lower value 0.743 | locus YHR079C, strain IRE1 (second series), stronger effect = lower value 0.87 | locus YHR129C, strain ARP1, stronger effect = lower value 0.814 | locus YHR142W, strain chs7, stronger effect = lower value 0.864 | locus YIL066C, strain RNR3, stronger effect = lower value 0.742 | locus YIR030C, strain dcg1, stronger effect = lower value 0.904 | locus YJL095W, strain BCK1 (second series), stronger effect = lower value 0.891 | locus YJL164C, strain tpk1, stronger effect = lower value 0.795 | locus YJL187C, strain SWE1 (second series), stronger effect = lower value 0.791 | locus YKR001C, strain vps1, stronger effect = lower value 0.253 | locus YLL026W, stronger effect = lower value 0.886 | locus YLR039C, strain RIC1, stronger effect = lower value 0.274 | locus YLR058C, strain SHM2, stronger effect = lower value 0.881 | locus YLR221C, strain rsa3, stronger effect = lower value 0.832 | locus YLR258W, strain gsy2, stronger effect = lower value 0.849 | locus YLR262C, strain YPT6 (second series), stronger effect = lower value 0.418 | locus YLR262C, strain YPT6, stronger effect = lower value 0.214 | locus YLR268W, strain sec22, stronger effect = lower value 0.695 | locus YLR320W, strain mms22, stronger effect = lower value 0.828 | locus YLR330W, strain CHS5, stronger effect = lower value 0.893 | locus YLR342W, strain FKS1 (second series), stronger effect = lower value 0.452 | locus YLR342W, strain FKS1, stronger effect = lower value 0.681 | locus YLR418C, strain cdc73, stronger effect = lower value 0.824 | locus YMR205C, strain PFK2, stronger effect = lower value 0.77 | locus YMR307W, strain GAS1, stronger effect = lower value 0.323 | locus YNL071W, strain lat1, stronger effect = lower value 0.824 | locus YNL153C, strain GIM3, stronger effect = lower value 0.821 | locus YNL233W, strain BNI4, stronger effect = lower value 0.849 | locus YNL307C, strain MCK1, stronger effect = lower value 0.46 | locus YOR069W, strain VPS5, stronger effect = lower value 0.92 | locus YOR070C, strain gyp1, stronger effect = lower value 0.837 | locus YOR184W, strain ser1, stronger effect = lower value 0.698 | locus YOR270C, strain vph1, stronger effect = lower value 0.59 | locus YOR290C, strain snf2, stronger effect = lower value 0.864 | locus YPL051W, strain arl3, stronger effect = lower value 0.676 | locus YPL055C, strain LGE1, stronger effect = lower value 0.627 | locus YPL106C, strain sse1, stronger effect = lower value 1.38 [resistant] | locus YPR163C, strain tif3, stronger effect = lower value 0.897 | locus YPR167C, strain met16, stronger effect = lower value 0.862 | strain wtn01, stronger effect = lower value 0.76
0.722 (active) and 0.976 (inactive): locus YJL095W, strain BCK1, stronger effect = lower value
inactive: locus YAL021C, strain ccr4, stronger effect = lower value 0.919 | locus YAL026C, strain drs2, stronger effect = lower value 0.954 | locus YAL030W, strain snc1, stronger effect = lower value 0.984 | locus YBL061C, strain skt5, stronger effect = lower value 0.964 | locus YBR171W, strain sec66, stronger effect = lower value 1 | locus YBR229C, strain ROT2, stronger effect = lower value 0.997 | locus YBR231C, strain swc5, stronger effect = lower value 0.947 | locus YCL061C, strain MRC1, stronger effect = lower value 0.976 | locus YCR088W, strain abp1, stronger effect = lower value 0.981 | locus YDL005C, strain med2, stronger effect = lower value 0.971 | locus YDL040C, strain nat1, stronger effect = lower value 0.983 | locus YDL101C, strain DUN1, stronger effect = lower value 0.933 | locus YDL185W, strain tfp1, stronger effect = lower value 1.02 | locus YDR001C, strain nth1, stronger effect = lower value 0.996 | locus YDR069C, strain doa4, stronger effect = lower value 1.02 | locus YDR101C, strain arx1, stronger effect = lower value 0.959 | locus YDR159W, strain sac3, stronger effect = lower value 0.915 | locus YDR297W, strain sur2, stronger effect = lower value 0.989 | locus YDR334W, strain swr1, stronger effect = lower value 0.982 | locus YDR335W, strain msn5, stronger effect = lower value 0.996 | locus YDR392W, strain spt3, stronger effect = lower value 0.855 | locus YEL003W, strain gim4, stronger effect = lower value 0.928 | locus YEL037C, strain rad23, stronger effect = lower value 0.973 | locus YEL061C, strain CIN8 (second series), stronger effect = lower value 0.973 | locus YEL061C, strain CIN8, stronger effect = lower value 0.933 | locus YER015W, strain faa2, stronger effect = lower value 0.957 | locus YER110C, stronger effect = lower value 1.03 | locus YER111C, strain swi4, stronger effect = lower value 0.997 | locus YER155C, strain BEM2 (second series), stronger effect = lower value 1.07 | locus YER155C, strain BEM2, stronger effect = lower value 0.966 | locus YER167W, strain BCK2, stronger effect = lower value 0.913 | locus YFR010W, strain ubp6, stronger effect = lower value 1 | locus YGL078C, strain dbp3, stronger effect = lower value 1.01 | locus YGL167C, strain pmr1, stronger effect = lower value 1.01 | locus YGL173C, strain kem1, stronger effect = lower value 0.967 | locus YGL227W, strain vid30, stronger effect = lower value 1 | locus YGL240W, strain doc1, stronger effect = lower value 1.06 | locus YGR135W, strain pre9, stronger effect = lower value 1.03 | locus YGR252W, strain gcn5, stronger effect = lower value 0.939 | locus YHR013C, strain ard1, stronger effect = lower value 0.847 | locus YHR027C, strain rpn1, stronger effect = lower value 0.977 | locus YHR079C, strain IRE1, stronger effect = lower value 0.966 | locus YHR094C, strain hxt1, stronger effect = lower value 1.01 | locus YHR200W, strain rpn10, stronger effect = lower value 1.01 | locus YIL073C, strain SPO22, stronger effect = lower value 0.817 | locus YIL125W, strain kgd1, stronger effect = lower value 0.994 | locus YJL092W, strain hpr5, stronger effect = lower value 0.967 | locus YJL115W, strain asf1, stronger effect = lower value 1 | locus YJL129C, strain trk1, stronger effect = lower value 0.955 | locus YJL134W, strain LCB3, stronger effect = lower value 1.01 | locus YJL154C, strain vps35, stronger effect = lower value 1 | locus YJL166W, strain qcr8, stronger effect = lower value 0.916 | locus YJL168C, strain set2, stronger effect = lower value 1.02 | locus YJL187C, strain SWE1, stronger effect = lower value 0.951 | locus YJR043C, strain POL32, stronger effect = lower value 0.932 | locus YJR066W, strain TOR1, stronger effect = lower value 0.973 | locus YJR075W, strain HOC1, stronger effect = lower value 0.906 | locus YKL009W, strain mrt4, stronger effect = lower value 1.01 | locus YKL068W, stronger effect = lower value 0.995 | locus YKL085W, strain MDH1 (second series), stronger effect = lower value 0.981 | locus YKL085W, strain MDH1, stronger effect = lower value 0.981 | locus YKL160W, strain elf1, stronger effect = lower value 0.969 | locus YKR026C, strain gcn3, stronger effect = lower value 0.996 | locus YKR091W, strain srl3, stronger effect = lower value 0.989 | locus YLL001W, strain dnm1, stronger effect = lower value 0.983 | locus YLL041C, strain sdh2, stronger effect = lower value 0.98 | locus YLR027C, strain aat2, stronger effect = lower value 0.936 | locus YLR102C, strain apc9, stronger effect = lower value 1.02 | locus YLR113W, strain HOG1, stronger effect = lower value 0.975 | locus YLR357W, strain rsc2, stronger effect = lower value 1.03 | locus YLR370C, strain arc18, stronger effect = lower value 0.985 | locus YLR371W, strain rom2, stronger effect = lower value 1.03 | locus YLR384C, strain iki3, stronger effect = lower value 1.02 | locus YML016C, strain PPZ1, stronger effect = lower value 1 | locus YML032C, strain rad52, stronger effect = lower value 0.915 | locus YML120C, strain ndi1, stronger effect = lower value 0.955 | locus YML124C, strain tub3, stronger effect = lower value 1.01 | locus YMR058W, strain fet3, stronger effect = lower value 1 | locus YMR078C, strain ctf18, stronger effect = lower value 0.98 | locus YMR125W, strain sto1, stronger effect = lower value 1.03 | locus YMR129W, stronger effect = lower value 0.996 | locus YMR223W, strain ubp8, stronger effect = lower value 0.953 | locus YMR231W, strain pep5, stronger effect = lower value 0.984 | locus YNL067W, strain RPL9B, stronger effect = lower value 0.904 | locus YNL183C, strain NPR1, stronger effect = lower value 0.926 | locus YNL209W, strain ssb2, stronger effect = lower value 0.937 | locus YNL248C, strain rpa49, stronger effect = lower value 0.926 | locus YNL250W, strain rad50, stronger effect = lower value 1.02 | locus YNL271C, strain bni1, stronger effect = lower value 1.01 | locus YNL298W, strain CLA4, stronger effect = lower value 1.04 | locus YNL322C, strain KRE1 (second series), stronger effect = lower value 0.935 | locus YNR049C, strain mso1, stronger effect = lower value 0.987 | locus YNR052C, strain pop2, stronger effect = lower value 0.952 | locus YOL012C, strain htz1 0.305 | locus YOL147C, strain pex11, stronger effect = lower value 0.935 | locus YOR001W, strain rrp6, stronger effect = lower value 1 | locus YOR061W, strain CKA2, stronger effect = lower value 0.891 | locus YOR080W, strain dia2, stronger effect = lower value 0.997 | locus YOR083W, strain WHI5, stronger effect = lower value 0.901 | locus YOR106W, strain vam3, stronger effect = lower value 0.984 | locus YOR136W, strain idh2, stronger effect = lower value 0.936 | locus YOR144C, strain elg1, stronger effect = lower value 0.97 | locus YOR231W, strain MKK1, stronger effect = lower value 0.945 | locus YOR265W, strain rbl2, stronger effect = lower value 0.98 | locus YOR316C, strain cot1, stronger effect = lower value 1.01 | locus YPL078C, strain atp4, stronger effect = lower value 0.982 | locus YPL240C, strain hsp82, stronger effect = lower value 0.931 | locus YPL256C, strain CLN2, stronger effect = lower value 0.955 | locus YPR119W, strain clb2, stronger effect = lower value 1.02 | locus YPR141C, strain kar3, stronger effect = lower value 0.997
